Laboratory results as given in the supplement of paper PMC10849652.
About 7,900 targets were measured; listed, in parts, are those with a hit and a random draw of the rest. About 0.6% of all pairs of compound and target were hits.

Key:
Assay in all cases: log2 fold change, soluble protein after heating vs DMSO (PISA); higher = thermal stabilisation; K562 cells, 10 uM, 30 min; active = over 0.2 and 3.5 SD of the protein, either way, in both replicates (recomputed)
[1] = compound: NC(=O)Nc1cc(-c2cccc(F)c2)sc1C(=O)N[C@H]1CCCNC1
In short: (§1)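 Thermal stability values are relative to control samples and come from duplicates. They are expressed as log2 fold changes. For measurement, K562 cells (2×10^6 cells/mL) received 10 μM compound for 30 min, and aliquots were heated for 3 min over 48°C-58°C, pooled, and extracted at 4°C in PBS with 0.5% NP-40. Soluble protein, the supernatant after 21,000xg for 90 min, was quantified by TMTpro 16plex LC-MS/MS with equalised channel sums.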

[2] = compound: NC(=O)c1cnc(N[C@@H]2CCCC[C@@H]2N)nc1Nc1cccc(-n2nccn2)c1
In short: as §1

[3] = compound: NC1(c2ccc(-c3nc4ccn5c(=O)[nH]nc5c4cc3-c3ccccc3)cc2)CCC1
In short: as §1

[4] = compound: NCC(=O)Nc1ccc(-n2nc(C(F)(F)F)cc2-c2ccc3c(ccc4ccccc43)c2)cc1
In short: as §1

[5] = compound: Nc1ccccc1NC(=O)c1ccc(CNC(=O)OCc2cccnc2)cc1 [entinostat]
In short: as §1

[6] = compound: O=C(CCCCCCC(=O)Nc1ccccc1)NO [vorinostat]
In short: as §1

[7] = compound: O=C(CCCCCCNC(=O)c1cnc(N(c2ccccc2)c2ccccc2Cl)nc1)NO [citarinostat]
In short: as §1

[8] = compound: O=C(O)c1ccc2c(c1)nc(Nc1cccc(Cl)c1)c1ccncc12 [silmitasertib]
In short: as §1

[9] = compound: O=C1NC(=O)C(c2cnc3ccccn23)=C1c1cn2c3c(cc(F)cc13)CN(C(=O)N1CCCCC1)CC2
In short: as §1

[10] = compound: c1cc(OCCN2CCCCC2)cc(-c2n[nH]c3ccc(-c4nnc[nH]4)cc23)c1
In short: as §1

[11] = compound: c1cn2cc(-c3ccc4cn[nH]c4c3)nc(Nc3ccc(N4CCOCC4)cc3)c2n1 [entospletinib]
In short: as §1

Measured: log2 fold change

PLCB3 (UniProt Q01970)
inactive: [1] -0.005 | [2] -0.086 | [3] -0.141 | [4] -0.023 | [5] 0.037 | [6] -0.008 | [7] -0.007 | [8] 0.008 | [9] 0.005 | [10] 0.064 | [11] 0.028

PGGHG (UniProt Q32M88)
Sequence of UniProt Q32M88 (Q32M88 whole entry, looked up): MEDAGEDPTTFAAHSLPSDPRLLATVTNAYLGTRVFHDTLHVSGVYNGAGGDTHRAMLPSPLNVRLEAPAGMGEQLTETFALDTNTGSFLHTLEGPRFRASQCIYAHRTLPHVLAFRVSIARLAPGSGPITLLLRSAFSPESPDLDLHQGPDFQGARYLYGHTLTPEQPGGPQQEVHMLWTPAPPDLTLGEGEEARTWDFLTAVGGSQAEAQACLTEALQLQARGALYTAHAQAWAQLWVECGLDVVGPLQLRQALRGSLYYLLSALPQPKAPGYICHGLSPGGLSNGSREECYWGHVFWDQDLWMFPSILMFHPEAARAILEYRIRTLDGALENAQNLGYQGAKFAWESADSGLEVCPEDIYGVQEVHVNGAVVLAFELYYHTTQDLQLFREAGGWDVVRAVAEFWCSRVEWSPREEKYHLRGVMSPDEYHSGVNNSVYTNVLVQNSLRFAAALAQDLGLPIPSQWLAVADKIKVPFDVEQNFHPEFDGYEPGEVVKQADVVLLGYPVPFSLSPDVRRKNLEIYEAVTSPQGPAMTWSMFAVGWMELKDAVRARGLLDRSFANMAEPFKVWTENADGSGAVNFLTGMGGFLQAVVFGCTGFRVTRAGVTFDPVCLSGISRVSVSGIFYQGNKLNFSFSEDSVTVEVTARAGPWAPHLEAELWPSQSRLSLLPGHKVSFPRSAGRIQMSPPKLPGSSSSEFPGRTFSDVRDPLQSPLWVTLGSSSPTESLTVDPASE
inactive: [1] -0.036 | [2] -0.155 | [3] -0.051 | [4] 0.083 | [5] -0.033 | [6] 0.019 | [7] -0.009 | [8] 0.073 | [9] -0.076 | [10] 0.058 | [11] 0.023

POLR2A (UniProt P24928)
inactive: [1] -0.057 | [2] 0.121 | [3] -0.049 | [4] -0.094 | [5] 0.049 | [6] -0.067 | [7] -0.062 | [8] 0.086 | [9] 0.059 | [10] -0.05 | [11] 0.162

PSMC3 (UniProt P17980)
inactive: [1] 0.014 | [2] -0.011 | [3] 0.046 | [4] 0.078 | [5] -0.024 | [6] -0.017 | [7] -0.053 | [8] -0.018 | [9] 0.049 | [10] -0.092 | [11] 0

PRKAA1 isoform 2 (UniProt Q13131)
inactive: [1] -0.141 | [2] -0.009 | [3] -0.049 | [4] -0.007 | [5] 0.002 | [6] 0.052 | [7] 0.044 | [8] -0.006 | [9] -0.007 | [10] -0.056 | [11] -0.015

PTPA (UniProt A6PVN8)
inactive: [1] -0.015 | [2] -0.057 | [3] -0.062 | [4] -0.003 | [5] -0.04 | [6] 0.099 | [7] -0.098 | [8] 0.266 | [9] 0.05 | [10] -0.05 | [11] -0.004

PYGB (UniProt P11216)
inactive: [1] 0.209 | [2] -0.077 | [3] -0.018 | [4] -0.041 | [5] -0.003 | [6] 0.063 | [7] 0.033 | [8] -0.005 | [9] -0.105 | [10] -0.105 | [11] -0.156

PSMC6 (UniProt P62333)
inactive: [1] 0.007 | [2] 0.015 | [3] 0.069 | [4] 0.075 | [5] -0.015 | [6] -0.005 | [7] -0.048 | [8] -0.035 | [9] 0.072 | [10] -0.075 | [11] 0.01

POLR2D (UniProt O15514)
inactive: [1] 0.04 | [2] 0.145 | [3] -0.016 | [4] 0.022 | [5] -0.026 | [6] -0.133 | [7] -0.078 | [8] 0.049 | [9] -0.015 | [10] -0.06 | [11] 0.162

PLCG1 isoform 2 (UniProt P19174)
inactive: [1] 0.01 | [2] -0.193 | [3] -0.197 | [4] -0.109 | [5] 0.04 | [6] -0.003 | [7] 0.059 | [8] 0.01 | [9] 0 | [10] -0.066 | [11] 0.021

PCYT1A (UniProt P49585)
inactive: [1] -0.015 | [2] -0.093 | [3] -0.234 | [4] -0.066 | [5] 0.033 | [6] 0.086 | [7] 0.081 | [8] 0.022 | [9] -0.06 | [10] -0.002 | [11] 0.017

PXK (UniProt Q7Z7A4)
active: [3] -0.279
inactive: [1] -0.057 | [2] -0.044 | [4] -0.073 | [5] 0.014 | [6] 0.018 | [7] 0.021 | [8] -0.002 | [9] -0.043 | [10] 0.008 | [11] 0.009

PPP1R14A (UniProt Q96A00)
inactive: [1] -0.051 | [2] 0.101 | [3] 0.02 | [4] 0.029 | [5] 0 | [6] 0.105 | [7] 0 | [8] -0.089 | [9] -0.014 | [10] 0.018 | [11] 0

PCTP (UniProt Q9UKL6)
inactive: [1] -0.078 | [2] -0.07 | [3] -0.023 | [4] -0.092 | [5] 0.065 | [6] -0.051 | [7] 0.003 | [8] 0.043 | [9] -0.061 | [10] 0.363 | [11] -0.072

PRPF4B (UniProt Q13523)
Sequence of UniProt Q13523 (Q13523 whole entry, looked up): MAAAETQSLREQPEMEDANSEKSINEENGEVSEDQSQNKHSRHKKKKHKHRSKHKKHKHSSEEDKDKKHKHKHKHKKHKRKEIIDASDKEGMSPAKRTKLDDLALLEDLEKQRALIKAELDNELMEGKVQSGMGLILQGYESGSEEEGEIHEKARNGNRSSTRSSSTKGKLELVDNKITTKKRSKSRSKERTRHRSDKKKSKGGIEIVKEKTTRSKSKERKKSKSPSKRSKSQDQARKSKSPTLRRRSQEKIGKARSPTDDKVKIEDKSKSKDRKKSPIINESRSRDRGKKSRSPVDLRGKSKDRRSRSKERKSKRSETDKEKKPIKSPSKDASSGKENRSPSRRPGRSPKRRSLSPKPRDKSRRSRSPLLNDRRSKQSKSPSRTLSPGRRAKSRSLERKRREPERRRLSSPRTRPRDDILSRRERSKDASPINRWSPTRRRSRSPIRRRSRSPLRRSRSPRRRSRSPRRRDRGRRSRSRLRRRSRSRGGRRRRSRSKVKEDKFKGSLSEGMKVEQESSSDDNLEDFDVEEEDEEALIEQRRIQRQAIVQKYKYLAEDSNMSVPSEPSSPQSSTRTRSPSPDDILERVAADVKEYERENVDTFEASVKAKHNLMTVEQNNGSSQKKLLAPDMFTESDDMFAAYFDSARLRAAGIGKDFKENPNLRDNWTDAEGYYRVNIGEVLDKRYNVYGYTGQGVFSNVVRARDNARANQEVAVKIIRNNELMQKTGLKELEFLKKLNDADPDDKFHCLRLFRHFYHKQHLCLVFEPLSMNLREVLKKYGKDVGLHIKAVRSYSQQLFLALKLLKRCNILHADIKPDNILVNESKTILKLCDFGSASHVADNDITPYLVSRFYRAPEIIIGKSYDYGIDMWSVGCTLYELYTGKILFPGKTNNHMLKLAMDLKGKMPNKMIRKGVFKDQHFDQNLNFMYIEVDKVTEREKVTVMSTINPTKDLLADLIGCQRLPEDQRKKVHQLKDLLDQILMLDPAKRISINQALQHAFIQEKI
inactive: [1] -0.057 | [2] -0.075 | [3] -0.022 | [4] -0.065 | [5] -0.008 | [6] 0.025 | [7] 0.033 | [8] 0.01 | [9] 0.055 | [11] 0.09
active: [10] -0.328

PSMB6 (UniProt P28072)
Sequence of UniProt P28072 (P28072 whole entry, looked up): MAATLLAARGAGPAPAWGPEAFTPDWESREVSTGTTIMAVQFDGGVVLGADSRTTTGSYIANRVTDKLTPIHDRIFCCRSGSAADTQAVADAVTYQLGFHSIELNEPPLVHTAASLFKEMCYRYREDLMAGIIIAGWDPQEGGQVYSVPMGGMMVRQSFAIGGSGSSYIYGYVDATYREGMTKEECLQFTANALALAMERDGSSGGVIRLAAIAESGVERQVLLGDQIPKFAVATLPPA
inactive: [1] 0.024 | [2] 0.006 | [3] 0.046 | [4] 0.044 | [5] -0.054 | [6] -0.093 | [7] -0.046 | [8] -0.004 | [9] 0.044 | [10] -0.034 | [11] 0.008

PIK3CB (UniProt P42338)
Sequence of UniProt P42338 (P42338 whole entry, looked up): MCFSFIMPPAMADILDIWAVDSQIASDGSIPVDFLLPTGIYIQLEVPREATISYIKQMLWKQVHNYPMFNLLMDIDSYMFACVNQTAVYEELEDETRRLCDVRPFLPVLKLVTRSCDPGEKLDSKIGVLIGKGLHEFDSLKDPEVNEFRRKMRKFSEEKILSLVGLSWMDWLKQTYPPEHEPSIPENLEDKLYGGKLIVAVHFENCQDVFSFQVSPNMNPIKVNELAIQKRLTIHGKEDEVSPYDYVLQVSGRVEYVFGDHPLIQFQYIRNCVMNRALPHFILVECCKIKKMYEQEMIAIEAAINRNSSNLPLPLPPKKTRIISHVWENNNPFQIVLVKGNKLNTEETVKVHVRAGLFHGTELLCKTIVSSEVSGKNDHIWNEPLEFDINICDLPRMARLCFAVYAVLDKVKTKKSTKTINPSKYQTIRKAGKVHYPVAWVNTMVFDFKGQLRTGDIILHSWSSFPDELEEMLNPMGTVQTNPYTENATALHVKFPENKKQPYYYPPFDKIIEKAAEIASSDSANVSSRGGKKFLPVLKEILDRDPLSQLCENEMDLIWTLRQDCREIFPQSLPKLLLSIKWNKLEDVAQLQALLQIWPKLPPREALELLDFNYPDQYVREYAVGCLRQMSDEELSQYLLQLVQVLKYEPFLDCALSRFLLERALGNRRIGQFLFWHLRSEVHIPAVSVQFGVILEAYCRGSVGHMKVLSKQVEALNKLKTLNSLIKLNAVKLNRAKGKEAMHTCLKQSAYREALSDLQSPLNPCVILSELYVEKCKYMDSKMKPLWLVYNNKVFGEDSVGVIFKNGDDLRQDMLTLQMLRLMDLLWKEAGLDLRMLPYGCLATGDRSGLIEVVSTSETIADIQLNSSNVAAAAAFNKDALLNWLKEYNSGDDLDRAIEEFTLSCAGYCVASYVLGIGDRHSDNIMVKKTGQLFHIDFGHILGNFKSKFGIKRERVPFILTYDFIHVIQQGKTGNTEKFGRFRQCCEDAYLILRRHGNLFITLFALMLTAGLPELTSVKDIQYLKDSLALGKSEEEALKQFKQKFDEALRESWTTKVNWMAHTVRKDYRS
inactive: [1] -0.057 | [2] -0.106 | [3] -0.008 | [4] -0.102 | [5] 0.014 | [6] 0.001 | [7] 0.003 | [8] -0.053 | [9] -0.039 | [10] -0.049 | [11] 0.033

PRIM1 (UniProt P49642)
inactive: [1] -0.008 | [2] -0.016 | [3] -0.093 | [4] -0.056 | [5] 0.041 | [6] 0.065 | [7] 0.063 | [8] 0.089 | [9] 0.023 | [10] -0.037 | [11] 0.062

PPP2R5C isoform 4 (UniProt Q13362)
inactive: [1] -0.035 | [2] 0.079 | [3] -0.064 | [4] -0.065 | [5] 0.012 | [6] -0.033 | [7] 0.055 | [8] -0.015 | [9] -0.022 | [10] 0.058 | [11] -0.023

PEX11B (UniProt O96011)
Sequence of UniProt O96011 (O96011 whole entry, looked up, change not shown): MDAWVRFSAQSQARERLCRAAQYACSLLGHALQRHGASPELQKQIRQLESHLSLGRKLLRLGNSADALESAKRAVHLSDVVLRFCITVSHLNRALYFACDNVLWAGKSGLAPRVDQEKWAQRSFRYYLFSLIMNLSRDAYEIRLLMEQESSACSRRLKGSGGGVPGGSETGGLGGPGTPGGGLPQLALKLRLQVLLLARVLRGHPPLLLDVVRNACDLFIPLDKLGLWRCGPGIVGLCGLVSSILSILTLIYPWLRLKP
inactive: [1] 0.095 | [2] 0.052 | [3] -0.03 | [4] 0.073 | [5] 0.047 | [6] 0.049 | [7] 0.114 | [8] -0.031 | [9] 0.035 | [10] 0.024 | [11] -0.082

PTPA (UniProt Q15257)
Sequence of UniProt Q15257 (Q15257 whole entry, looked up): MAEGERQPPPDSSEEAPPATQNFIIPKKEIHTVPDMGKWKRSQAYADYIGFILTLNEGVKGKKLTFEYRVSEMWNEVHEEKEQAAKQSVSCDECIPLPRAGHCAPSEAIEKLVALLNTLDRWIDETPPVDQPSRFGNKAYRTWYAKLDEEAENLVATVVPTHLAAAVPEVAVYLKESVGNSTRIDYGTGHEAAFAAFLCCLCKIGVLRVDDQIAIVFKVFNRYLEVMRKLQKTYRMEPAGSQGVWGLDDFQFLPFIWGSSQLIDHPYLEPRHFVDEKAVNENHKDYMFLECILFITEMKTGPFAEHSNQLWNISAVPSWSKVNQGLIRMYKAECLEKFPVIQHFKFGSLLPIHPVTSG
inactive: [1] -0.022 | [2] 0.001 | [3] -0.021 | [4] 0.028 | [5] 0 | [6] 0.004 | [7] 0.028 | [8] -0.027 | [9] -0.021 | [10] -0.015 | [11] -0.004

PPP1CA (UniProt P62136)
Sequence of UniProt P62136 (P62136 whole entry, looked up): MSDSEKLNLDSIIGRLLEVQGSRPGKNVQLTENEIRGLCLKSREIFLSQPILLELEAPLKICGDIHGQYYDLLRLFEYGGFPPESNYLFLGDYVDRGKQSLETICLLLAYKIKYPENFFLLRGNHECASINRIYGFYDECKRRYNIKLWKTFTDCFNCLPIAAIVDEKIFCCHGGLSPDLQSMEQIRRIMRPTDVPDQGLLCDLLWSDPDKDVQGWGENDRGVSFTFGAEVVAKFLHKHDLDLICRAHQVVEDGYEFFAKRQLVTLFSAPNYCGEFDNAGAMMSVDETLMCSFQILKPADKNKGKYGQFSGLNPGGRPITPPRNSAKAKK
inactive: [1] -0.036 | [2] -0.051 | [3] -0.019 | [4] -0.02 | [5] -0.012 | [6] -0.023 | [7] 0.034 | [8] 0 | [9] 0.007 | [10] -0.045 | [11] 0.037

PTGES3 (UniProt Q15185)
Sequence of UniProt Q15185 (Q15185 whole entry, looked up): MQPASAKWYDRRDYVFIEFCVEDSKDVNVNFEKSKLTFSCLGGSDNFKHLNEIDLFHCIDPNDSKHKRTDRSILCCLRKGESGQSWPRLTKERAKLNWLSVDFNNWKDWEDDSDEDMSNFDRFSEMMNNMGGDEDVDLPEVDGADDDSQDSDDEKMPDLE
inactive: [1] -0.043 | [2] -0.006 | [3] -0.123 | [4] 0.017 | [5] 0.075 | [6] 0.002 | [7] 0.111 | [8] -0.002 | [9] -0.142 | [10] 0.054 | [11] -0.005

PLBD2 (UniProt Q8NHP8)
inactive: [1] -0.002 | [2] 0.049 | [3] -0.091 | [4] -0.004 | [5] -0.008 | [6] -0.073 | [7] 0.003 | [8] 0.017 | [9] 0.001 | [10] -0.006 | [11] -0.038

PCGF2 (UniProt P35227)
Sequence of UniProt P35227 (P35227 whole entry, looked up): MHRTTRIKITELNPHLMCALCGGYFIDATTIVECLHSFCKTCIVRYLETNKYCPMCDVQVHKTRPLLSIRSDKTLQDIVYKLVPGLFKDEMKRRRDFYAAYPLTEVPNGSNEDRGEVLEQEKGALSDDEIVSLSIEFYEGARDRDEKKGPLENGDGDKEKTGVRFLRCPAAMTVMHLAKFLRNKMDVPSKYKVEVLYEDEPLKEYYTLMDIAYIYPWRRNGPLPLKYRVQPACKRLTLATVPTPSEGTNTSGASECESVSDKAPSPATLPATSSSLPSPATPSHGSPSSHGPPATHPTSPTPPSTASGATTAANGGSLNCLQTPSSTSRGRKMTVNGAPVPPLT
inactive: [1] -0.164 | [2] -0.125 | [3] -0.048 | [4] -0.025 | [5] 0.114 | [6] -0.059 | [7] 0.134 | [8] 0.051 | [9] -0.069 | [10] -0.022 | [11] 0

PDCD6 (UniProt O75340)
inactive: [1] -0.066 | [2] -0.08 | [3] 0.117 | [4] -0.106 | [5] 0.081 | [6] 0.028 | [7] 0.064 | [8] -0.022 | [9] -0.096 | [10] -0.024 | [11] 0.024

PRUNE1 (UniProt Q86TP1)
Sequence of UniProt Q86TP1 (Q86TP1 whole entry, looked up): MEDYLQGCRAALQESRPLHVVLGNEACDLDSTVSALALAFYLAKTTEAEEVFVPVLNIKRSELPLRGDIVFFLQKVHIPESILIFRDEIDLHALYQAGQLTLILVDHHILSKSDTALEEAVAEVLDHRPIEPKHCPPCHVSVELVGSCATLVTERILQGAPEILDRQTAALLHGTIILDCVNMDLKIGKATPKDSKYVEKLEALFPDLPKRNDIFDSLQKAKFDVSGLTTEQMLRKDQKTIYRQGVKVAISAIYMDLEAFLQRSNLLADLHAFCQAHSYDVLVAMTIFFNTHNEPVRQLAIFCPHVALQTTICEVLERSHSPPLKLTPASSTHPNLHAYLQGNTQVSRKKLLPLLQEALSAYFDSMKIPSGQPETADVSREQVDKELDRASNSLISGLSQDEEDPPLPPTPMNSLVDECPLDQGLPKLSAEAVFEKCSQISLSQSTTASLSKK
inactive: [1] -0.004 | [2] -0.012 | [3] -0.179 | [4] 0.052 | [5] 0.041 | [6] 0.04 | [7] 0.006 | [8] 0.138 | [9] -0.107 | [10] 0.018 | [11] 0.029
